Reference: the supplement of paper PMC8728848
The entries come from a sample that favours the strongest signals as a whole.

Legend:
Experiment in all cases: glycan array binding signal (z-score within array); higher = stronger binding
Details in all cases: glycan notation: IUPAC condensed, linker removed
[1] = target: Fuc(a1-2)Gal(b1-3)GlcNAc(b1-3)Gal(b1-4)Glc
Summary of the method: (§1)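 The Consortium for Functional Glycomics database supplied 3228 glycan arrays, of which those lacking an available protein sequence were dropped. The binding signal, a within-array Z-score, was averaged across arrays of the same protein sequence and across linkers. Negative scores can be read as non-binding.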

[2] = target: Fuc(a1-2)Gal(b1-4)Glc
Summary of the method: as §1

[3] = target: Fuc(a1-2)Gal(b1-4)GlcNAc(b1-3)GalNAc
Summary of the method: as §1

[4] = target: Fuc(a1-2)Gal6S(b1-3)GlcNAc
Summary of the method: as §1

[5] = target: Fuc(a1-2)[Gal(a1-3)]Gal(b1-4)[Fuc(a1-3)]GlcNAc
Summary of the method: as §1

[6] = target: Fuc(a1-2)[GalNAc(a1-3)]Gal(b1-3)GalNAc(b1-3)Gal(a1-4)Gal(b1-4)Glc
Summary of the method: as §1

[7] = target: Fuc(a1-2)[GalNAc(a1-3)]Gal(b1-4)GlcNAc(b1-2)Man(a1-3)[Fuc(a1-2)[GalNAc(a1-3)]Gal(b1-4)GlcNAc(b1-2)Man(a1-6)]Man(b1-4)GlcNAc(b1-4)GlcNAc
Summary of the method: as §1

[8] = target: Fuc(a1-3)[Gal(b1-4)]GlcNAc(b1-3)GalNAc
Summary of the method: as §1

[9] = target: Gal(a1-3)Gal(b1-4)GlcNAc(b1-2)Man
Summary of the method: as §1

[10] = target: Gal(a1-4)GlcNAc
Summary of the method: as §1

[11] = target: Gal(b1-3)Gal(b1-4)GlcNAc
Summary of the method: as §1

[12] = target: Gal(b1-3)GalNAc(b1-3)Gal
Summary of the method: as §1

[13] = target: Gal(b1-3)GalNAc(b1-4)Gal(b1-4)Glc
Summary of the method: as §1

[14] = target: Gal(b1-3)GalNAc(b1-4)[Neu5Ac(a2-3)]Gal(b1-4)Glc
Summary of the method: as §1

[15] = target: Gal(b1-3)[Neu5Ac(a2-6)]GalNAc
Summary of the method: as §1

[16] = target: Gal(b1-4)GlcNAc(b1-2)Man(a1-3)[Gal(b1-4)GlcNAc(b1-2)Man(a1-6)]Man(b1-4)GlcNAc(b1-4)GlcNAc
Summary of the method: as §1

[17] = target: Gal(b1-4)GlcNAc(b1-2)Man(a1-3)[Man(a1-6)]Man(b1-4)GlcNAc(b1-4)GlcNAc
Summary of the method: as §1

[18] = target: Gal(b1-4)GlcNAc(b1-2)[Gal(b1-4)GlcNAc(b1-6)]Man(a1-6)[Gal(b1-4)GlcNAc(b1-2)Man(a1-3)]Man(b1-4)GlcNAc(b1-4)[Fuc(a1-6)]GlcNAc
Summary of the method: as §1

[19] = target: Gal(b1-4)GlcNAc(b1-3)Gal(b1-3)GlcNAc
Summary of the method: as §1

[20] = target: Gal(b1-4)GlcNAc(b1-3)Gal(b1-4)GlcNAc
Summary of the method: as §1

[21] = target: Gal(b1-4)GlcNAc(b1-3)Gal(b1-4)GlcNAc(b1-3)Gal(b1-4)GlcNAc(b1-3)Gal(b1-4)GlcNAc(b1-3)Gal(b1-4)GlcNAc(b1-2)Man(a1-3)[Gal(b1-4)GlcNAc(b1-3)Gal(b1-4)GlcNAc(b1-3)Gal(b1-4)GlcNAc(b1-3)Gal(b1-4)GlcNAc(b1-3)Gal(b1-4)GlcNAc(b1-2)Man(a1-6)]Man(b1-4)GlcNAc(b1-4)GlcNAc
Summary of the method: as §1

[22] = target: Gal3S(b1-3)[Fuc(a1-4)]GlcNAc
Summary of the method: as §1

[23] = target: Gal3S(b1-4)Glc
Summary of the method: as §1

[24] = target: Gal6S(b1-3)GlcNAc6S
Summary of the method: as §1

[25] = target: Gal6S(b1-4)Glc
Summary of the method: as §1

[26] = target: Gal6S(b1-4)Glc6S
Summary of the method: as §1

[27] = target: Gal6S(b1-4)GlcNAc
Summary of the method: as §1

[28] = target: Gal6S(b1-4)GlcNAc6S
Summary of the method: as §1

[29] = target: GalNAc3S(b1-4)GlcNAc3S
Summary of the method: as §1

[30] = target: GalNAc4S6S(b1-4)GlcNAc
Summary of the method: as §1

[31] = target: Glc(b1-6)Glc
Summary of the method: as §1

[32] = target: GlcA(b1-3)Gal
Summary of the method: as §1

[33] = target: GlcA(b1-3)GlcNAc
Summary of the method: as §1

[34] = target: GlcA3S(b1-3)Gal(b1-4)GlcNAc(b1-3)Gal(b1-4)Glc
Summary of the method: as §1

[35] = target: GlcNAc(b1-2)Man(a1-3)[GlcNAc(b1-4)][GlcNAc(b1-2)Man(a1-6)]Man(b1-4)GlcNAc(b1-4)[Fuc(a1-6)]GlcNAc
Summary of the method: as §1

[36] = target: GlcNAc(b1-2)[GlcNAc(b1-4)]Man(a1-3)[GlcNAc(b1-2)Man(a1-6)]Man(b1-4)GlcNAc(b1-4)GlcNAc
Summary of the method: as §1

[37] = target: GlcNAc(b1-2)[GlcNAc(b1-6)]Man(a1-6)[GlcNAc(b1-2)Man(a1-3)]Man(b1-4)GlcNAc(b1-4)GlcNAc
Summary of the method: as §1

[38] = target: GlcNAc(b1-3)GalNAc
Summary of the method: as §1

[39] = target: Kdn(a2-3)Gal(b1-3)GalNAc
Summary of the method: as §1

[40] = target: Man(a1-3)[Man(a1-6)]Man
Summary of the method: as §1

[41] = target: Man(a1-3)[Man(a1-6)]Man(b1-4)GlcNAc(b1-4)[Fuc(a1-6)]GlcNAc
Summary of the method: as §1

[42] = target: Neu5Ac(a2-3)Gal(b1-3)GlcNAc(b1-2)Man
Summary of the method: as §1

[43] = target: Neu5Ac(a2-3)Gal(b1-4)GlcNAc(b1-2)Man(a1-3)[Neu5Ac(a2-6)Gal(b1-4)GlcNAc(b1-2)Man(a1-6)]Man(b1-4)GlcNAc(b1-4)GlcNAc
Summary of the method: as §1

[44] = target: Neu5Ac(a2-3)Gal(b1-4)[Fuc(a1-3)]GlcNAc6S
Summary of the method: as §1

[45] = target: Neu5Ac(a2-6)Gal(b1-4)GlcNAc(b1-2)Man(a1-3)[Gal(b1-4)GlcNAc(b1-2)Man(a1-6)]Man(b1-4)GlcNAc(b1-4)GlcNAc
Summary of the method: as §1

[46] = target: Neu5Ac(a2-6)Gal(b1-4)GlcNAc(b1-3)Gal(b1-4)GlcNAc(b1-3)Gal(b1-4)GlcNAc(b1-2)Man(a1-3)[Neu5Ac(a2-6)Gal(b1-4)GlcNAc(b1-3)Gal(b1-4)GlcNAc(b1-3)Gal(b1-4)GlcNAc(b1-2)Man(a1-6)]GalNAc
Summary of the method: as §1

[47] = target: Neu5Ac(a2-6)GalNAc
Summary of the method: as §1

[48] = target: Neu5Ac(b2-6)GalNAc
Summary of the method: as §1

[49] = target: Neu5Gc(a2-8)Neu5Ac(a2-3)Gal(b1-4)GlcNAc
Summary of the method: as §1

B1: Epa1to9 (Candida glabrata) (protein)
chain: MGSSHHHHHHSSGLVPRGSHMTSSNDISLASKDPTTFPLGCSPDITTPKKGLSMELYSYDFRKKGSYPCWDAAYLDPNYPRTGYKSHRLLAKVDGVTGNINFYYHATKGCTPQLGHLPASYNYPKPLTMTNFTMLLYGYFRPKVTGFHTFTISADDLLFVNFGAGNAFDCCRRDSSADHFGNYQAYAIWGSKTAKDELTVHLDAGVYYPIRLFYNNRDYHGALSFTFKTESNENTVSDFSEYFFSLDDTEEGCPGLISYD
With B1 the “glycan array binding signal (z-score)” value [1] was -0.354, the “glycan array binding signal (z-score)” value [2] was -0.307 and the “glycan array binding signal (z-score)” value [3] was -0.34. For the same binder, the “glycan array binding signal (z-score)” value [4] was 0.035, the “glycan array binding signal (z-score)” value [5] was -0.276 and the “glycan array binding signal (z-score)” value [6] was -0.349. For the same binder, the “glycan array binding signal (z-score)” value [7] was -0.318, the “glycan array binding signal (z-score)” value [8] was -0.293 and the “glycan array binding signal (z-score)” value [9] was 0.008. The “glycan array binding signal (z-score)” value [10] was 1.94, the “glycan array binding signal (z-score)” value [11] was 4.22 and the “glycan array binding signal (z-score)” value [12] was 3.67. The “glycan array binding signal (z-score)” value [13] was 4.67, the “glycan array binding signal (z-score)” value [14] was 2.83 and the “glycan array binding signal (z-score)” value [15] was 4.47. The “glycan array binding signal (z-score)” value [16] was 1.17, the “glycan array binding signal (z-score)” value [17] was -0.161 and the “glycan array binding signal (z-score)” value [18] was 3.13. The “glycan array binding signal (z-score)” value [19] was -0.107, the “glycan array binding signal (z-score)” value [20] was -0.064 and the “glycan array binding signal (z-score)” value [21] was 0.122. For the same binder, the “glycan array binding signal (z-score)” value [22] was -0.345, the “glycan array binding signal (z-score)” value [23] was -0.283 and the “glycan array binding signal (z-score)” value [24] was 4.86. For the same binder, the “glycan array binding signal (z-score)” value [25] was 5.05, the “glycan array binding signal (z-score)” value [26] was 7.26 and the “glycan array binding signal (z-score)” value [27] was 4.98. The “glycan array binding signal (z-score)” value [28] was 10.6, the “glycan array binding signal (z-score)” value [29] was -0.353 and the “glycan array binding signal (z-score)” value [30] was -0.346. The “glycan array binding signal (z-score)” value [31] was -0.333, the “glycan array binding signal (z-score)” value [32] was -0.315 and the “glycan array binding signal (z-score)” value [33] was -0.346. For the same binder, the “glycan array binding signal (z-score)” value [34] was -0.35, the “glycan array binding signal (z-score)” value [35] was -0.354 and the “glycan array binding signal (z-score)” value [36] was -0.295. For the same binder, the “glycan array binding signal (z-score)” value [37] was -0.344, the “glycan array binding signal (z-score)” value [38] was -0.352 and the “glycan array binding signal (z-score)” value [39] was -0.38. For the same binder, the “glycan array binding signal (z-score)” value [40] was -0.287, the “glycan array binding signal (z-score)” value [41] was -0.339 and the “glycan array binding signal (z-score)” value [42] was -0.33. The “glycan array binding signal (z-score)” value [43] was -0.322, the “glycan array binding signal (z-score)” value [44] was -0.36 and the “glycan array binding signal (z-score)” value [45] was -0.246. The “glycan array binding signal (z-score)” value [46] was -0.309, the “glycan array binding signal (z-score)” value [47] was -0.343 and the “glycan array binding signal (z-score)” value [48] was -0.346. The “glycan array binding signal (z-score)” value [49] was -0.338.
